Source: PubChem BioAssay (NCI)
Compounds without any hit were thinned out: in the full panel of roughly 83,000, 20% have a hit.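 Growth was measured after 48 h exposure to one concentration of compound in 96-well plates. Values under 10 count as active.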 Values without a mark were called inactive. Calls of active or inactive are those of the source.

System: UACC-62 melanoma
Assay: NCI-60 one-dose screen, 48 h (100 = growth as untreated, 0 = no growth, -100 = all killed)
Conditions: 10 µM
Protocol: Growth inhibition of the UACC-62 human tumor cell line is measured as a screen for anti-cancer activity. Cells are grown in 96 well plates and exposed to the test compound for 48 hours. Compounds are tested at a single concentration, which is 10^-5 M for most compounds. The reported endpoint is percent growth (GI% or GIPRCNT), where numbers from 0 - 100% represent growth inhibition, and numbers from -100% - 0 represent cell death. For example, a value of 40 represents 60% growth inhibition. A value of 0 means no net growth occurred over the course of the experiment. A value of -40 indicates 40% of cells at the beginning of the experiment died by the end of the experiment. A value of -100 means all cells are dead at the end of the experiment.
NCI-60 Human Tumor Cell Lines Screen was performed using the standard one-dose NCI protocol, which is described in more detail at https://dtp.cancer.gov/discovery_development/nci-60/default.htm.
Compounds with GIPRCNT values below 10 were considered active. Activity score was based on GIPRCNT using the following formula: […]
Score is 0 for GIPRCNT values of 100 or above, 50 for GIPRCNT values of 0, and 100 for GIPRCNT values of -100.

| SMILES | growth |
| --- | --- |
| COc1cc(-c2nc3ccc(C)cc3[nH]2)ccc1OCc1nnc(-c2ccccc2Br)o1 | 92% |
| Nc1nnc(-c2c[nH]c3ncc(Br)cc23)c(-c2c[nH]c3ccc(Br)cc23)n1 | 24.4% |
| O=C1S/C(=C\c2ccc([N+](=O)[O-])cc2)C(=O)N1CCN1CCCCC1 | 99.6% |
| COc1ccc(Cc2nn(CC(=O)N/N=C/c3ccc(Br)cc3)c(=O)c3c(C)noc23)cc1 | 54.3% |
| CC1[C@H]2[C@H](C[C@H]3[C@@H]4CC=C5c6sc(Nc7cccc(Cl)n7)nc6CC[C@]5(C)[C@H]4CC[C@@]32C)O[C@]12CC[C@@H](C)CO2 (stereo not given in full) | 54.5% |
| O=C1NC(=S)S/C1=C\c1cn(-c2ccccc2)nc1-c1ccc([N+](=O)[O-])cc1 | 8.03% (active) |
| CC1(C)CC[C@]2(C(=O)O)CC[C@]3(C)C(=CCC4[C@@]5(C)C[C@@H](O)[C@@H]6OC(c7cccc(F)c7)OC[C@@]6(C)C5CC[C@]43C)C2C1 (stereo not given in full) | 49.7% |
| COc1ccc2[nH]cc(-c3nc(N)nnc3-c3cn(C)c4ncc(Br)cc34)c2c1 | 14.2% |
| O=C(c1ccc(Cl)cc1)C(c1c[nH]c2ccccc12)c1c[nH]c2ccccc12 | -53.4% (active) |
| Cn1cc(-c2nnc(N)nc2-c2c[nH]c3ccc(F)cc23)c2cc(Br)cnc21 | 50.8% |
| O=C(Nc1ccc(OCc2ccc(F)cc2)cc1)Nc1ccc(Cl)c(C(F)(F)F)c1 | 6.53% (active) |
| COc1ccc(C2c3sc4ccc(C)cc4c3Oc3nc(N)nc(N)c32)cc1 (stereo not given) | 63.4% |
| Cc1cc(N=C2NC(=O)/C(=C/c3cc(C(C)(C)C)c(O)c(C(C)(C)C)c3)S2)n[nH]1 | 8.86% (active) |
| Cc1ccc2sc3c(c2c1)Oc1nc[nH]c(=O)c1C3c1cccc(F)c1 (stereo not given) | 74.5% |
| Cn1cc(-c2cc3nc(-c4c[nH]c5ccccc45)cc(N)n3n2)c2cc(Cl)ccc21 | -85.8% (active) |
| Cn1cc(/C=C(/SS/C(=C/c2cn(C)c3cccc(C(=O)O)c23)C(=O)O)C(=O)O)c2c(C(=O)O)cccc21 | 92.3% |
| C#C[C@]1(O)CC[C@H]2[C@@H]3CC=C4c5sc(Nc6cc(C)cc(C)n6)nc5CC[C@]4(C)[C@H]3CC[C@@]21C | -53.1% (active) |
| O=C(Nc1ccc(OCc2ccc(Cl)cc2)cc1)Nc1ccc(Cl)c(C(F)(F)F)c1 | 16.8% |
| COc1cccc(O)c1/C=C1\SCc2cc3c(OC)cccc3[o+]c21 | 98.7% |
| Cc1ccc2c(c1)C(=O)/C(=C/c1ccc([N+](=O)[O-])cc1)S2 | 73.2% |

| SMILES | growth |
| --- | --- |
| Fc1ccc(-c2csc(Nc3cccc(Nc4nc(-c5ccc(F)cc5)cs4)c3)n2)cc1 | 57.1% |
| Cc1ccc2c(c1)C(=O)/C(=C/c1c[nH]c3ccccc13)S2 | 54.4% |
| CC1(C)CC(=O)C2=C(C1)N(Cc1ccc(C(=O)O)cc1)C1=C(C(=O)CC(C)(C)C1)C2c1ccc(Cl)cc1 | 89.9% |
| CCn1c(SCC(=O)Nc2ccc(-c3nc4ccccc4[nH]3)cc2)nc2ccccc2c1=O | -81.7% (active) |
| COc1ccc(C2c3sc4ccc(C)cc4c3Oc3nc[nH]c(=O)c32)cc1 (stereo not given) | 59.2% |
| COc1ccc(Cc2nn(CC(=O)N/N=C/c3ccc([N+](=O)[O-])cc3)c(=O)c3c(C)noc23)cc1 | 73.9% |
| COc1cccc(C(=O)CSc2nc(-c3ccc(OCc4ccccc4)c(OC)c3)c(C#N)c(=O)[nH]2)c1 | 90.9% |
| COc1ccc(NCc2cn(-c3ccc(C(=O)O)cc3)nc2-c2ccc(F)cc2)cc1C(F)(F)F | 13.4% |
| COc1ccc(C2OC[C@@]3(C)C4CC[C@]5(C)C(CC=C6C7CC(C)(C)CC[C@]7(C(=O)O)CC[C@]65C)[C@@]4(C)C[C@@H](O)[C@@H]3O2)cc1 (stereo not given in full) | 85.3% |
| COc1cc(Nc2nc(O)c(/C=C3\C=Nc4ccccc43)s2)cc(OC)c1OC | -65.9% (active) |
| COc1cc2oc(-c3cccc(C(=O)Nc4ccc(Cl)cc4)c3)cc(=O)c2c(OCCNC(=O)[C@@H](N)CO)c1OC | 38.8% |
| CCOC(=O)C1=C(N)N(c2ccc(C)cc2)C2=C(C(=O)CC(C)(C)C2)C1c1ccccc1Br (stereo not given) | 71.8% |
| Cc1ccc(-c2nc(C#N)c(S(=O)(=O)N3CCN(S(C)(=O)=O)CC3)o2)cc1 | 53.4% |
| CCOC(=O)c1ccc(NC(=O)CSC(CC(=O)c2sc(Nc3ccccn3)nc2C)c2ccccc2F)cc1 (stereo not given) | 11.8% |
| O=C(c1ccc(F)cc1)C(c1c[nH]c2ccccc12)c1c[nH]c2ccccc12 | 53.7% |
| Cn1cc(-c2nc(N)nnc2-c2c[nH]c3ccccc23)c2cc(Br)cnc21 | 21.1% |
| O=[N+]([O-])c1cccc(-c2nnc3c(/C=C/c4ccccc4O)nc4ccccc4n23)c1 | 16% |
| O=C(CSc1nc2ccccc2c(=O)n1-c1ccc(Cl)cc1)Nc1ccc(-c2nc3ccccc3[nH]2)cc1 | -12.1% (active) |
| COc1ccc(-n2c(SCC(=O)NNS(=O)(=O)c3ccccc3)nc3ccc(Cl)cc3c2=O)cc1 | 77% |
| C#C[C@]1(O)CC[C@H]2[C@@H]3CC=C4c5sc(Nc6ccc(N(C)C)cc6)nc5CC[C@]4(C)[C@H]3CC[C@@]21C | -2.23% (active) |
